Results on eight sequences are retold here after PMC7862700, “An all-to-all approach to the identification of sequence-specific readers for epigenetic DNA modifications on cytosine”.

What all share (experiment): DAPPL (digital affinity profiling via proximity ligation, sequencing); 10 mM Tris-HCl pH 7.5, 50 mM NaCl, 1 mM DTT, 4% glycerol, room temperature, 30 min; GST-TFs on glutathione beads, 16-mer random dsDNA library, 0.1% formaldehyde crosslink after washing; high values mean tight binding
Assay [1] deals with T1, FEV (Homo sapiens, UniProt Q99581 1-238).
T1 sequence: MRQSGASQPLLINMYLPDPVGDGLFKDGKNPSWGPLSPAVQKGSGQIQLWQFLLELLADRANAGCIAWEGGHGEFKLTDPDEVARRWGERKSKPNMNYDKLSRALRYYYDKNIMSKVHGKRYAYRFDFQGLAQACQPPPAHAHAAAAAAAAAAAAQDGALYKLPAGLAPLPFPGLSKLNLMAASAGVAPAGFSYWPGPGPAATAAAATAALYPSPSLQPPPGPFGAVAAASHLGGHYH
As to conditions: protein: recombinant; tags: N-terminal GST; dsDNA, one strand shown. In a few lines: (§1)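 Human transcription factors fused to GST were expressed in yeast, captured on glutathione beads, given DNA barcodes and pooled with a GST-only negative control. Pools were incubated with 200 nmole of a 16-mer random double-stranded DNA library in Tris/NaCl/DTT/glycerol buffer at room temperature for 30 min. They were then washed, crosslinked with 0.1% formaldehyde, proximity-ligated (BsaI/T4 ligase, 1 h, 37 °C), PCR-amplified and sequenced on an Illumina NextSeq500. Binding signal is each 6-mer's read frequency for a factor divided by its frequency for the GST control.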

The target in assay [2] is ETV5 (Homo sapiens, UniProt P41161 1-510). As to conditions: protein: recombinant; tags: N-terminal GST; dsDNA, one strand shown. In a few lines:
as §1

The target of assay [3] is HSF1 (Homo sapiens, UniProt Q00613 1-529). The settings on record: protein: recombinant; tags: N-terminal GST; chain copies: 3; dsDNA, one strand shown. In a few lines: as §1
Sequence of HSF1 (Q00613 whole entry): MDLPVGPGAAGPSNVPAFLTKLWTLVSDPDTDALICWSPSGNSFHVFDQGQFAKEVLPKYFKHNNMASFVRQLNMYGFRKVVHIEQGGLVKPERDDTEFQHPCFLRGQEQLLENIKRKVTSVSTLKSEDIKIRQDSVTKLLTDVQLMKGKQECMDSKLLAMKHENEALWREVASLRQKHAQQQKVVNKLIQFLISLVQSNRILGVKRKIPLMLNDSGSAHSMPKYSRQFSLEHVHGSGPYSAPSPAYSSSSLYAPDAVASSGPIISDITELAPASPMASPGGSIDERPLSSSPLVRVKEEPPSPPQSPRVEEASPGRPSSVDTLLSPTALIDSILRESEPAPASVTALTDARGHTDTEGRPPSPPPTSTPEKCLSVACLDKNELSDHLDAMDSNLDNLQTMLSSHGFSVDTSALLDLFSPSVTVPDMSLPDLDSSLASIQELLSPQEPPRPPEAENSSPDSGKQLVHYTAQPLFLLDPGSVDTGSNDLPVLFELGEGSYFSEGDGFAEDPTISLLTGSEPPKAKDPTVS
In assay [4] the target is T2, SPIC (Homo sapiens, UniProt Q8N5J4 1-248).
T2 sequence: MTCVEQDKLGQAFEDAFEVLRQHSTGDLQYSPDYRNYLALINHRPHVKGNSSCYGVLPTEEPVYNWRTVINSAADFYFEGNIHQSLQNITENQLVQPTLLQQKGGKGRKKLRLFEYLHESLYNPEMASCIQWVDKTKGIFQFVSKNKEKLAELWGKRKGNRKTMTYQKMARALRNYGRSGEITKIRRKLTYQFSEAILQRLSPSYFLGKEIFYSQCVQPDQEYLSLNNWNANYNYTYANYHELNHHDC
As to conditions: protein: recombinant; tags: N-terminal GST; dsDNA, one strand shown. In a few lines: as §1

Assay [5] has as its target ELF4 (Homo sapiens, UniProt Q99607 1-663). As to conditions: protein: recombinant; tags: N-terminal GST; dsDNA, one strand shown. The method in brief: as §1
In assay [6] the target is T3, ELK4 (Homo sapiens, UniProt P28324-2 1-405).
T3 sequence: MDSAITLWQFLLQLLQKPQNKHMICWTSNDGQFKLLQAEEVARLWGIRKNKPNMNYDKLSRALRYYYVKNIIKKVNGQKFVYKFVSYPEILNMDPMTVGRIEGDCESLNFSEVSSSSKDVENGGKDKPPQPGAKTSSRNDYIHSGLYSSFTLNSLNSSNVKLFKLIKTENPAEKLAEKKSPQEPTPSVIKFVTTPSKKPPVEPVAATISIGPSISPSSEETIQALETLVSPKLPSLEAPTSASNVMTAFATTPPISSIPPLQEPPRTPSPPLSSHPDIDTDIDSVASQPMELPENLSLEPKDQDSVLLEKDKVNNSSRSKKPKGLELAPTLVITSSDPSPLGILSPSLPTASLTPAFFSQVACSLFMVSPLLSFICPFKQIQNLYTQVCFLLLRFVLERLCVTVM
The settings on record: protein: recombinant; tags: N-terminal GST; dsDNA, one strand shown. The method in brief: as §1

In assay [7] the target is T4, ETV2 (Homo sapiens, UniProt O00321 1-342).
T4 sequence: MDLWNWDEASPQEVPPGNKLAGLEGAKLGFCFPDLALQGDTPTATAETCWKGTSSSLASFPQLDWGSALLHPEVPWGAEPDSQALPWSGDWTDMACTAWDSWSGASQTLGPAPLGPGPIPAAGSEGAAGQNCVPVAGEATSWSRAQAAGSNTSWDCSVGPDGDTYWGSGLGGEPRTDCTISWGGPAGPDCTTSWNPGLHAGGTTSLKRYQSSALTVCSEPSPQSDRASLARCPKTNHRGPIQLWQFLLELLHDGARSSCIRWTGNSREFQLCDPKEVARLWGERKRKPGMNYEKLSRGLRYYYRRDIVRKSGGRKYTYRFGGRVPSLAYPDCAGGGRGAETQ
As to conditions: protein: recombinant; tags: N-terminal GST; dsDNA, one strand shown. In a few lines:
as §1

The target of assay [8] is T5, ELF3 (Homo sapiens, UniProt P78545 1-371).
T5 sequence: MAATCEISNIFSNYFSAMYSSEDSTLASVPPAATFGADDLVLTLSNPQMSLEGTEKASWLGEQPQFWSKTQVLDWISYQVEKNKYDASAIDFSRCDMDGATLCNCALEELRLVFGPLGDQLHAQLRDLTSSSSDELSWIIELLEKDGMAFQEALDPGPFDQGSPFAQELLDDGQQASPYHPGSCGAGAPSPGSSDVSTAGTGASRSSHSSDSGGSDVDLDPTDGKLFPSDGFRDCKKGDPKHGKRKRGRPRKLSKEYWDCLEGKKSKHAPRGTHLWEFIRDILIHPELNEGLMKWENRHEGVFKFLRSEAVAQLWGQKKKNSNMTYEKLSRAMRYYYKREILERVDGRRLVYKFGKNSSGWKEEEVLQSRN
The settings on record: protein: recombinant; tags: N-terminal GST; dsDNA, one strand shown. In a few lines: as §1

Assay [9] concerns the target ETV1 (Homo sapiens, UniProt P50549 1-477). As to conditions: protein: recombinant; tags: N-terminal GST; dsDNA, one strand shown. In a few lines:
as §1

Sequence of ETV5 (P41161 whole entry): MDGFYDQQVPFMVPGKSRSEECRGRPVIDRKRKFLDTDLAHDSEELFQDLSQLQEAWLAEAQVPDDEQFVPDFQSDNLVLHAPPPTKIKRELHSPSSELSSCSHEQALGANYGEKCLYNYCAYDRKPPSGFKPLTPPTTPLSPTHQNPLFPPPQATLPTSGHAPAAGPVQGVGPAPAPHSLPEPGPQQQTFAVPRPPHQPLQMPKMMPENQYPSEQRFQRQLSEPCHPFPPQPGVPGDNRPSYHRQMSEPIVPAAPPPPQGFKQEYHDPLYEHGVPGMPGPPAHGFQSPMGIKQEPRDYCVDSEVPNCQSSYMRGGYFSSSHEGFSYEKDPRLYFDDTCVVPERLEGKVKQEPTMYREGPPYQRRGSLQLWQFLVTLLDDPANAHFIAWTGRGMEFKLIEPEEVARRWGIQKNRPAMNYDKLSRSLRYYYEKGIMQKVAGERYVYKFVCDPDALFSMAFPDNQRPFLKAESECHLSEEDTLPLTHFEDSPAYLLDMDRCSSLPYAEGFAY
Sequence of ETV1 (P50549 whole entry): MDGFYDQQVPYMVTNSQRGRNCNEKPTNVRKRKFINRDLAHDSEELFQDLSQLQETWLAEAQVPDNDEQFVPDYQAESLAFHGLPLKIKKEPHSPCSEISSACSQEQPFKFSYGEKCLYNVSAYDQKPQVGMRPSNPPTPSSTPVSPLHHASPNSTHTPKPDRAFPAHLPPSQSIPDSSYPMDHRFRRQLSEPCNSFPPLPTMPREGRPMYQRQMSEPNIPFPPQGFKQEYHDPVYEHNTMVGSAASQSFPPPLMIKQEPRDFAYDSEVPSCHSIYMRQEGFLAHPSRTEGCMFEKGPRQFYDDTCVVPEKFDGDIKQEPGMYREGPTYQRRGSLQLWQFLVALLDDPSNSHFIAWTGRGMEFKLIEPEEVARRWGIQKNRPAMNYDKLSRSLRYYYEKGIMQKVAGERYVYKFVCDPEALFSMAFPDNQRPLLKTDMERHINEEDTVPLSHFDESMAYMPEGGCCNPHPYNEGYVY
Sequence of ELF4 (Q99607 whole entry): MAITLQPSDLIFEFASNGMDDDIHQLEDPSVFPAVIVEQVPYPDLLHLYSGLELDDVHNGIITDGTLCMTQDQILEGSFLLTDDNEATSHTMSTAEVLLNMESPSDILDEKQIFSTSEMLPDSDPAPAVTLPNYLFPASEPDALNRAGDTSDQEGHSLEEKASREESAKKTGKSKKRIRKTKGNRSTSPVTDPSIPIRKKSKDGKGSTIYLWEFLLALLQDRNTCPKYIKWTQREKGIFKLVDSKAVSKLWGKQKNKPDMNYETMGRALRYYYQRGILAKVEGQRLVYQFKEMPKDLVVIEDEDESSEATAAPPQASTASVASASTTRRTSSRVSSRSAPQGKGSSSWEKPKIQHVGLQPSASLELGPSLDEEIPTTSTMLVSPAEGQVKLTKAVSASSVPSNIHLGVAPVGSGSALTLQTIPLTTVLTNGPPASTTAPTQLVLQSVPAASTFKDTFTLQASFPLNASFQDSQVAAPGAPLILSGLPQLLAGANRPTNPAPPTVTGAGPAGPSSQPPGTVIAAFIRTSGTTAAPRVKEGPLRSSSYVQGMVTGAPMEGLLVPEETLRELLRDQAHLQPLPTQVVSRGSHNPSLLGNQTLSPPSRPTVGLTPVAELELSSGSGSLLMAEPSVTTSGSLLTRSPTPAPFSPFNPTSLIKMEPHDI

For CATTTC, the binding signal in [1] is 2.2 fold enrichment (6-mer frequency, TF over GST control); in [2], 1.95 fold enrichment (6-mer frequency, TF over GST control); in assay [3], 1.13 fold enrichment (6-mer frequency, TF over GST control); in assay [4] it was 1.88 fold enrichment (6-mer frequency, TF over GST control); in assay [5], 1.73 fold enrichment (6-mer frequency, TF over GST control); in assay [6], 1.66 fold enrichment (6-mer frequency, TF over GST control). In addition, the binding signal in assay [7] is 1.78 fold enrichment (6-mer frequency, TF over GST control); in assay [8], 1.61 fold enrichment (6-mer frequency, TF over GST control); in assay [9] it was 1.84 fold enrichment (6-mer frequency, TF over GST control).

GGTTCC: the binding signal in assay [1] is 1.68 fold enrichment (6-mer frequency, TF over GST control); in [2], 1.57 fold enrichment (6-mer frequency, TF over GST control); in assay [3] it was 1.13 fold enrichment (6-mer frequency, TF over GST control); in [4], 1.38 fold enrichment (6-mer frequency, TF over GST control); in assay [5] it was 1.44 fold enrichment (6-mer frequency, TF over GST control); in assay [6], 1.38 fold enrichment (6-mer frequency, TF over GST control). In addition, the binding signal was 1.32 fold enrichment (6-mer frequency, TF over GST control) in assay [7]; 1.7 fold enrichment (6-mer frequency, TF over GST control) in assay [8]; 1.63 fold enrichment (6-mer frequency, TF over GST control) in assay [9].

Consider GCCTCA, for which the binding signal in assay [1] is 1.19 fold enrichment (6-mer frequency, TF over GST control); in assay [2] it was 1.22 fold enrichment (6-mer frequency, TF over GST control); in [3], 1.05 fold enrichment (6-mer frequency, TF over GST control); in assay [4], 1.21 fold enrichment (6-mer frequency, TF over GST control); in assay [5] it was 1.2 fold enrichment (6-mer frequency, TF over GST control); in assay [6], 1.13 fold enrichment (6-mer frequency, TF over GST control). Further, the binding signal in assay [7] is 1.12 fold enrichment (6-mer frequency, TF over GST control); in assay [8], 1.34 fold enrichment (6-mer frequency, TF over GST control); in assay [9], 1.13 fold enrichment (6-mer frequency, TF over GST control).

For GATGGT, the binding signal in assay [1] was 1.07 fold enrichment (6-mer frequency, TF over GST control); in [2] it was 1.16 fold enrichment (6-mer frequency, TF over GST control); in [3] it was 1.02 fold enrichment (6-mer frequency, TF over GST control); in assay [4], 1.19 fold enrichment (6-mer frequency, TF over GST control); in assay [5] it was 1.11 fold enrichment (6-mer frequency, TF over GST control); in assay [6] it was 1.18 fold enrichment (6-mer frequency, TF over GST control). Moreover, the binding signal in assay [7] was 1.37 fold enrichment (6-mer frequency, TF over GST control); in assay [8], 1.19 fold enrichment (6-mer frequency, TF over GST control); in assay [9], 1.22 fold enrichment (6-mer frequency, TF over GST control).

Consider CTGACA, for which the binding signal in [1] is 1.19 fold enrichment (6-mer frequency, TF over GST control); in [2], 1.22 fold enrichment (6-mer frequency, TF over GST control); in [3], 1.01 fold enrichment (6-mer frequency, TF over GST control); in [4], 1.03 fold enrichment (6-mer frequency, TF over GST control); in assay [5], 1.27 fold enrichment (6-mer frequency, TF over GST control); in assay [6], 1.29 fold enrichment (6-mer frequency, TF over GST control). In addition, the binding signal was 1.2 fold enrichment (6-mer frequency, TF over GST control) in assay [7]; 1.25 fold enrichment (6-mer frequency, TF over GST control) in assay [8]; 1.19 fold enrichment (6-mer frequency, TF over GST control) in [9].

Turning to TGCGTA, the binding signal in [1] was 1.06 fold enrichment (6-mer frequency, TF over GST control); in assay [2], 1.12 fold enrichment (6-mer frequency, TF over GST control); in assay [3], 1.06 fold enrichment (6-mer frequency, TF over GST control); in assay [4] it was 1.11 fold enrichment (6-mer frequency, TF over GST control); in [5], 1.08 fold enrichment (6-mer frequency, TF over GST control); in assay [6] it was 1.27 fold enrichment (6-mer frequency, TF over GST control). Also, the binding signal in [7] is 1.21 fold enrichment (6-mer frequency, TF over GST control); in assay [8], 1.01 fold enrichment (6-mer frequency, TF over GST control); in assay [9], 1.24 fold enrichment (6-mer frequency, TF over GST control).

With ATGCTG, the binding signal in assay [1] was 1.06 fold enrichment (6-mer frequency, TF over GST control); in [2], 1.13 fold enrichment (6-mer frequency, TF over GST control); in [3] it was 1.02 fold enrichment (6-mer frequency, TF over GST control); in assay [4] it was 1.14 fold enrichment (6-mer frequency, TF over GST control); in assay [5], 1.06 fold enrichment (6-mer frequency, TF over GST control); in assay [6], 1.26 fold enrichment (6-mer frequency, TF over GST control). The binding signal in [7] was 1.19 fold enrichment (6-mer frequency, TF over GST control); in [8] it was 1.26 fold enrichment (6-mer frequency, TF over GST control); in assay [9], 1.06 fold enrichment (6-mer frequency, TF over GST control).

With ACTGCC, the binding signal in assay [1] was 1.39 fold enrichment (6-mer frequency, TF over GST control); in assay [2] it was 1.38 fold enrichment (6-mer frequency, TF over GST control); in [3], 1.06 fold enrichment (6-mer frequency, TF over GST control); in assay [4], 1.61 fold enrichment (6-mer frequency, TF over GST control); in [5], 1.39 fold enrichment (6-mer frequency, TF over GST control); in [6] it was 1.31 fold enrichment (6-mer frequency, TF over GST control). In addition, the binding signal in [7] is 1.16 fold enrichment (6-mer frequency, TF over GST control); in assay [8], 1.24 fold enrichment (6-mer frequency, TF over GST control); in [9] it was 1.3 fold enrichment (6-mer frequency, TF over GST control).
